Article PMC13494018
A number with no mark means an inactive call. How the calls were made is not given here.

B1: design_616_e8336982-fa4d-4d7c-b06f-9007953e1994_1719_dldesign_0_cycle1_af2pred (protein)
chain: AEAAGKAAAAAIELSREMLRIAREAGNEEVIAIAQRATAAFNQAMLDKKAGIERLKEVAKEAEELPEGKPVAELVKKAIKAFEA
B2: design_616_e8336982-fa4d-4d7c-b06f-9007953e1994_396_dldesign_0_cycle1_af2pred (protein)
chain: GMAELLAELREAEARTTALELMFQAGKNIHPGVAAQGLEAARRLRELAERVADAISPEERARYLAAAERTEELAA
B3: design_616_e8336982-fa4d-4d7c-b06f-9007953e1994_1969_dldesign_0_cycle1_af2pred (protein)
chain: GEEEKEKKKERFEEILKKAIEGKATKEEIEQAALDGVAYDGGEAVLALLKAYAEAKDPEVRKYLAQALALAARLTAAKLRA
B4: design_616_e8336982-fa4d-4d7c-b06f-9007953e1994_1581_dldesign_0_cycle1_af2pred (protein)
chain: EEARREELARKAEEKAEEIAKRLAKEGKSVEEIVEEAERYAKELLRPESEEVREEAAGRAANAAVRAYAKVSLELSA
B5: design_616_e8336982-fa4d-4d7c-b06f-9007953e1994_1282_dldesign_0_cycle1_af2pred (protein)
chain: AAALEVTRRTIFAMADHAYKSENLETAKAIMKTLGQIAVAAGEEVLKEAREYIEKLAKESTEEKAKALLEGFEEGVAEAKA
B6: design_616_e8336982-fa4d-4d7c-b06f-9007953e1994_756_dldesign_0_cycle1_af2pred (protein)
chain: SQAALDAAYNSAKAFAESAKRAAEKGDVQAAEAAYKSAKLAAESAKVIGAAAGEEAKKVAEKAEKIAEEAKKLVEKLKKEA
B7: design_616_e8336982-fa4d-4d7c-b06f-9007953e1994_787_dldesign_0_cycle1_af2pred (protein)
chain: VAAAISAATSTAVELLRAAAGATPEQRAEAHALAAEVNRAAVAAAADPSALPATRAELERARARLEAVRAALA
B8: design_616_e8336982-fa4d-4d7c-b06f-9007953e1994_1040_dldesign_0_cycle1_af2pred (protein)
chain: MEEVLREVERQAESVEKLAQAVIDLAQNDPEAQAKAKELAEKAREARERALEEPETAEEQLKRLQELFEEARRLAAETSRRAIAAA
B9: design_616_e8336982-fa4d-4d7c-b06f-9007953e1994_1845_dldesign_0_cycle1_af2pred (protein)
chain: MEEEERKKKREKAEELLAKAKEHIEAAAKQGALGDGLKFATEVVREATELDPELGEEVAKRVQQLLAEQSRQAIA
B10: design_616_e8336982-fa4d-4d7c-b06f-9007953e1994_528_dldesign_0_cycle1_af2pred (protein)
chain: SLLEAALAELRARFEAAKTATPAEAAALVRAAQGTLLTAAAQAGAPLEAMAAVSRVLGAAAETAATAPPEERAAALDAALAEVAALLA
B11: design_616_e8336982-fa4d-4d7c-b06f-9007953e1994_1283_dldesign_0_cycle1_af2pred (protein)
chain: AAAAAAAAAARAALRAELLALAEEGAKKVLAGEISLGEAVKAIMEAGAADPEAANEAAAYLIRTVMQATQAA
B12: design_616_e8336982-fa4d-4d7c-b06f-9007953e1994_692_dldesign_0_cycle1_af2pred (protein)
chain: MSEAERLAARGLALARHAALLVGLAVGPEEARRLYAAVAAAAADPAALIEVTTEVLELAKEKAALVPQALTTAREALELLTRARELA
B13: design_616_e8336982-fa4d-4d7c-b06f-9007953e1994_1780_dldesign_0_cycle1_af2pred (protein)
chain: MASLAQGVINMVRSLAELAIKASPEEAAKLAAEAADIAIAGGEQFGAETAEEAAKILEEAAKAKPEVAPYAERVKKKLKEL
B14: design_616_e8336982-fa4d-4d7c-b06f-9007953e1994_1848_dldesign_0_cycle1_af2pred (protein)
chain: GMAEKEKEYEEKLKEYKAKAKEAAKLTVEDPEAGAKKFKEIIEKAAKDFPERAKEIEEELLKVYREALAAAARAAIAAARA
B15: design_616_e8336982-fa4d-4d7c-b06f-9007953e1994_1055_dldesign_0_cycle1_af2pred (protein)
chain: GAAEEARKKAEEALKKIEELKEKAKADPANAGAYALEAVKTAAEASRALREADPALEEEIDRLRQAAAEAIRAALATQTA
B16: design_616_e8336982-fa4d-4d7c-b06f-9007953e1994_1901_dldesign_0_cycle1_af2pred (protein)
chain: AAAARAAAAALAAEAIAAAAAAVAADPAAAAIIHAQAERARGGDAATAVRAAQAAGVLAAVLAGDEALAAAVTRRAAALLAA
B17: design_616_e8336982-fa4d-4d7c-b06f-9007953e1994_502_dldesign_0_cycle1_af2pred (protein)
chain: MTPEQLAAMERSVARIAEAGARAPTEEEFESAMTAALALAESFGRKAGAPELATARAREIVAKYRARRLA
B18: design_616_e8336982-fa4d-4d7c-b06f-9007953e1994_392_dldesign_0_cycle1_af2pred (protein)
chain: AEAYQKALATAEKLLAQGQAGLADPSNAEALEKGAQGYFLLAALYPEKREEYVAKGEALYKKAEEARAAQAA
B19: design_616_e8336982-fa4d-4d7c-b06f-9007953e1994_1398_dldesign_0_cycle1_af2pred (protein)
chain: PREEVERLEREVREARKRAEAATTVEQAGEAALEALEAEARARRLAEELRARGGDEELAERAERVAEEARAVFLFAAGKAIELAKA
B20: design_616_e8336982-fa4d-4d7c-b06f-9007953e1994_576_dldesign_0_cycle1_af2pred (protein)
chain: SPALELTKRVAEAMAAQARRAAEEDPALGRAQFENALQIAKQFNPEQGALFRAILEATRAEVEAALAAAA
B21: design_616_e8336982-fa4d-4d7c-b06f-9007953e1994_1495_dldesign_0_cycle1_af2pred (protein)
chain: SEAELAKKFEEGLKKVEEAKKYAKKVEAKDPEKGKKLKELAGEAANAVLRGYAIPEKAEEEWAKVEKIYEEAKKIAA
B22: design_616_e8336982-fa4d-4d7c-b06f-9007953e1994_1745_dldesign_0_cycle1_af2pred (protein)
chain: APLEAVAKEAAEIAAKELPEASLEDALLVAEALLNPEKAKEYFAEVKKRLSPEDAARLFQTVGKAFSQLSLKLQAALAA
B23: design_616_e8336982-fa4d-4d7c-b06f-9007953e1994_632_dldesign_0_cycle1_af2pred (protein)
chain: AAADTEKFKKATEHALKAVELAKEGKLEEAEKEAKKAEEEAKKIKDPVTKAGALALAKAARQVIESKAKE
B24: design_616_e8336982-fa4d-4d7c-b06f-9007953e1994_1227_dldesign_0_cycle1_af2pred (protein)
chain: SSGAQLVTTAGAVILAQVPPAAHPYVEAATAAGVAEGVEAFLSGLQEARKALSPEDAAVLLAATTAGLAAGAKAVIA
B25: design_616_e8336982-fa4d-4d7c-b06f-9007953e1994_767_dldesign_0_cycle1_af2pred (protein)
chain: AAAREAAVEAAKKQLEELKKKAEELLAYLKANPAASPEEKQKVLEESTKIISQASELAEAYPEVAEQAREAMSAAAKAAILAQKLL
B26: design_616_e8336982-fa4d-4d7c-b06f-9007953e1994_1205_dldesign_0_cycle1_af2pred (protein)
chain: DQAQAKAVAIKTVEGMLKKMKQLKEEAEKNAADPSIAIPKAEAIKQLAEVSMAILKAAGLDQETIDKYEKEAKALKEAAEKAAKKAKE
B27: design_616_e8336982-fa4d-4d7c-b06f-9007953e1994_1400_dldesign_0_cycle1_af2pred (protein)
chain: AAAAVAIADKTIAALARQARRLAEEAIRDPDPERARRLVESAEELVRVAEDIAEAMGASPEAKEAVRRAREEVERAREVVER
B28: design_616_e8336982-fa4d-4d7c-b06f-9007953e1994_824_dldesign_0_cycle1_af2pred (protein)
chain: DDLERGRELAEEVARVIREGTPEEAKRAIEEAAERLAELSAGAALLAGSLMVREAAKVPGGEELTAHIRAELLRVLRAKIAAA
B29: design_616_e8336982-fa4d-4d7c-b06f-9007953e1994_606_dldesign_0_cycle1_af2pred (protein)
chain: SPLAQAQADLLRRTLAALRRSVERAEELAREDPEAGAARLRALAQSAEVVLEAARGLAAQDPALGAETVAAAREVLERAREAEERAR
B30: design_616_e8336982-fa4d-4d7c-b06f-9007953e1994_1142_dldesign_0_cycle1_af2pred (protein)
chain: SAKAEAAKKEYEKAKKAAEEAKKVAKAAGDEAGAAAAKALEKSAENALRNGNLEMVKQVKEIAEAEKEIAEKKLK
B31: design_616_e8336982-fa4d-4d7c-b06f-9007953e1994_1883_dldesign_0_cycle1_af2pred (protein)
chain: NAEVAKLLGQIIDELQAAQAAAAAGDLKAAAKEAQKAAEAAGKIGDPEKGKELAAGAKADPSKAVEYARQALSIASAAAIKIAA
B32: design_616_e8336982-fa4d-4d7c-b06f-9007953e1994_719_dldesign_0_cycle1_af2pred (protein)
chain: PTPVEVAEAAAQATIKTAKRQVEEAKRLLKEGKAEEALRLAESAIQNAEIAKDLAENNPEKKEELKKQAEEVKKEAEEVKEEAEKKL
B33: design_616_e8336982-fa4d-4d7c-b06f-9007953e1994_1084_dldesign_0_cycle1_af2pred (protein)
chain: MTVDERLWETTEKLVELIEQVAASAPAFPKEGAIRTIKGLAANAKLAAEAALKAGASPEVTKAAAEKVEKAAKAALAKVE
B34: design_616_e8336982-fa4d-4d7c-b06f-9007953e1994_543_dldesign_0_cycle1_af2pred (protein)
chain: MEEAIAELNKAFAALNAAARTTDAATAQENAKKAIEYAKAAAKAAGEAMAPAAKGIIEQAKEVAAAKAALAA
B35: design_616_e8336982-fa4d-4d7c-b06f-9007953e1994_1846_dldesign_0_cycle1_af2pred (protein)
chain: AQAEKEAAAAKAKRLLDQLKEFGALAVTAAAASAQQGQAYLAMARQLAANAKEEAKKTGEEGKELAAQAEATLAAAEAGVAAALAAA
B36: design_616_e8336982-fa4d-4d7c-b06f-9007953e1994_1297_dldesign_0_cycle1_af2pred (protein)
chain: DPTAEAAARSAEARALRERGAAAGPEAAAVAEAAALAAQRANYYYLISYGDPSAAEAAAKAAEAEAEARELRAELEKLLAEAE
B37: design_616_e8336982-fa4d-4d7c-b06f-9007953e1994_1415_dldesign_0_cycle1_af2pred (protein)
chain: AAAALAAAVAAAKEIAADLSPEDQAIVVTAAVLAVTGAGLGQAIELARAHPAISAAIMGAAARAQAAVLAAA
B38: design_616_e8336982-fa4d-4d7c-b06f-9007953e1994_1403_dldesign_0_cycle1_af2pred (protein)
chain: GAARAAELQGKADYLLAKSYADAALKSPDPEKAAELLKKAKEYAERALEDPVGAPYGEKALKYIEEVEKAL

biological target: CD276, Q5ZPR3
Sequence (Q5ZPR3 whole entry): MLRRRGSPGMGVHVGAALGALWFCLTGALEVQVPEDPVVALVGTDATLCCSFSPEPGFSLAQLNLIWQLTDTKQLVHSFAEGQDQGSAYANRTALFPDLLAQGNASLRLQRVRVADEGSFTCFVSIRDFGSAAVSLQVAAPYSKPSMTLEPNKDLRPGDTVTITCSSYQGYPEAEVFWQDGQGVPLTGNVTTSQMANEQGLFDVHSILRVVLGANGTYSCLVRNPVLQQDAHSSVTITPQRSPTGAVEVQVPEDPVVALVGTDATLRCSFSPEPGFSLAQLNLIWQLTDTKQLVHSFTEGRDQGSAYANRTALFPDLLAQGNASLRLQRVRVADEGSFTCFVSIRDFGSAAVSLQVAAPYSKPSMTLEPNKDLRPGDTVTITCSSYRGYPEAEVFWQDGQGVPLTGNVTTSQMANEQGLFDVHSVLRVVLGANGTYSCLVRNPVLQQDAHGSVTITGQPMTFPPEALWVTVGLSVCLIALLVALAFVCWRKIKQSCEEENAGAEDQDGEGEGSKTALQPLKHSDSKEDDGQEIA

Binder | binding in a display sort
B1 | not found
B2 | not found
B3 | not found
B4 | not found
B5 | not found
B6 | not found
B7 | not found
B8 | not found
B9 | not found
B10 | not found
B11 | not found
B12 | not found
B13 | not found
B14 | not found
B15 | not found
B16 | not found
B17 | not found
B18 | not found
B19 | not found

Binder | binding in a display sort
B20 | not found
B21 | not found
B22 | not found
B23 | not found
B24 | not found
B25 | not found
B26 | not found
B27 | not found
B28 | not found
B29 | binds (active)
B30 | not found
B31 | not found
B32 | not found
B33 | not found
B34 | not found
B35 | not found
B36 | not found
B37 | not found
B38 | not found
